The supplement of paper PMC3334620
Whole data set: some 33,000 sequences, median “E-score (-0.5 to 0.5)” near -0.043, cut for the highest 2% near 0.37. The entries come from a sample that favours the highest values as a whole.

molecular target: T1, Upc2 (UniProt Q12151); test: PBM E-score (8-mer binding enrichment) (E-score (-0.5 to 0.5)); higher = stronger / more preferred TF binding; settings: protein concentration: 200 nM; construct: GST-full length
T1 sequence: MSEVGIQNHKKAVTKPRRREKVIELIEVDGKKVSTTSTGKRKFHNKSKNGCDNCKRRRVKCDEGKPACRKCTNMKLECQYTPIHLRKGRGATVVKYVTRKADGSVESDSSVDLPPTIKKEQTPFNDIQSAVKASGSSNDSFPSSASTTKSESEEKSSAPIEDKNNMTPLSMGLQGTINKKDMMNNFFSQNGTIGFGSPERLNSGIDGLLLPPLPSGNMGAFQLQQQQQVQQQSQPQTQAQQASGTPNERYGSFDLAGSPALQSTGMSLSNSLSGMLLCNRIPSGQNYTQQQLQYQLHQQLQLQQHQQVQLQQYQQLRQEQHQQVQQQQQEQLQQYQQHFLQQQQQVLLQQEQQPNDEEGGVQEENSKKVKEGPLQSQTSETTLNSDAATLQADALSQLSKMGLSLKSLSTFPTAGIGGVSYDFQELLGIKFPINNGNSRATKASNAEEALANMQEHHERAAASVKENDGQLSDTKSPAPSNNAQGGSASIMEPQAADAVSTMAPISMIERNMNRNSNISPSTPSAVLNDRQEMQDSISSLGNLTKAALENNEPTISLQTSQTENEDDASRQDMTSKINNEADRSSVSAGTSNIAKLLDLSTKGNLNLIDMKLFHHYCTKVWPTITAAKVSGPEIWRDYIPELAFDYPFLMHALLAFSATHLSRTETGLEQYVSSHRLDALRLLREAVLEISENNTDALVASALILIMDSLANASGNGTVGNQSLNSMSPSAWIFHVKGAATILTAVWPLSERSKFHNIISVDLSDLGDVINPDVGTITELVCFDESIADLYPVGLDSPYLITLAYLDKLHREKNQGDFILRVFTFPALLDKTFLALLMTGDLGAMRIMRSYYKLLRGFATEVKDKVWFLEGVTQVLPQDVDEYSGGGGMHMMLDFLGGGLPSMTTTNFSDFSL
Method: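 Universal 'all 10-mer' protein binding microarrays (Agilent AMADID 015681) probed with GST-tagged S. cerevisiae TFs (full-length or DBD) made by in vitro transcription/translation (PURExpress), about 100-200 nM. Bound TF was detected with fluorescent anti-GST. Each ungapped 8-mer (which stands for itself and its reverse complement) is scored by the PBM enrichment score (E-score), a modified Wilcoxon-Mann-Whitney statistic from -0.5 to +0.5, computed with the Universal PBM Analysis Suite. Scale: above 0.35 generally sequence-specific binding.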

Sequence	PBM E-score
GGTGACTA	-0.0935
GACCGTGA	-0.166
GGACGAGA	-0.00291
GCACGATA	-0.0168
TTCGACAA	0.0423
CACATAGG	-0.207
AACTGTAA	0.103
GAAATATA	0.127
CGCGTTTC	0.0838
ATCGTTCC	0.43
GGTACGAA	0.459
AGTCTCTA	-0.0101
ACGAGAAC	0.375
AAATACGC	0.212
ATCGTTTG	0.452
AGCCACAC	-0.00233
TCCTACGA	0.256
AGGATGGG	0.00396
CCCTCGGA	0.195
ATGTACGC	0.187
TCGAGAGA	0.0401
CATGAGTC	-0.0488
AAAGATTC	0.0374
CTATCGAA	-0.056
CGGATACC	0.0516

Sequence	PBM E-score
GATCCAGA	0.0551
TGTAAACA	-0.0818
AGATTCTC	-0.0164
CGCAGTAG	-0.0605
GATACGAA	0.454
AGAGCTAG	-0.113
CAATCGTC	-0.144
AGCGATTC	0.181
CATACGAG	0.486
ACGCACGT	0.144
CTACGGTC	0.109
CACAGATA	-0.136
ACATACGA	0.476
ATTTTTCG	0.0906
GCGAGCTA	0.207
GAACCATA	-0.072
CTGGTATC	-0.187
CCTCGTTA	0.399
CCTAGCGA	-0.299
GAGGGGAC	-0.152
CTCTCAAG	-0.308
ACGAGTTA	0.392
ATCTCGTA	0.464
GAGTACGC	-0.0301
ATGAGTGA	-0.101

Sequence	PBM E-score
CGGCGCTC	0.16
AACGAGTA	0.437
CCGAGATC	0.018
CATTAAGC	0.0328
AACGTTCA	0.212
ACACGCGT	0.152
TAACGATA	0.387
AGCAGAGG	-0.293
GACTCGAA	-0.194
CGTGCACG	0.134
AGAACACC	-0.039
ACTAACCT	0.042
ACGGTACG	0.408
CGCATTCA	-0.00072
GACGTTTA	0.366
ATATAAGA	0.22
GAAACGAC	0.423
AGACGAGG	0.215
AACCACAA	-0.077
CTAGTGAA	-0.126
CATATACC	-0.0116
CGTTCAAG	0.407
GGTACCGA	0.0871
GGTTCGAA	0.0921
ACTTCTGA	-0.307

Sequence	PBM E-score
AAGAGTCA	-0.11
ACTTCGTG	0.0872
AACGATCC	0.345
GATCGTCC	-0.151
CCTGCGCG	-0.0152
CGCCACCC	-0.0595
TGAATGCA	-0.0537
AATGGGCA	-0.00586
ATAGTACG	0.221
CCGAAGGA	-0.0603
AACGATCT	0.381
CCCGCAAG	-0.239
TCCGAGAA	0.248
ATTCGTTC	0.428
ACACGATA	0.15
ACGAGAGA	0.343
CCAAACGA	0.476
AGCGAGTA	0.269
AAGTATAT	0.104
CGCTTACG	0.372
AAATAGAA	-0.0216
CGGACGAG	-0.165
AGTACGAT	0.345
ACTGAACA	0.0269
TACGATAA	0.416

Sequence	PBM E-score
CACACGAG	0.155
TAATACTA	0.105
ATATACAC	0.193
TACCTGCA	-0.0203
ATCGACGA	-0.0697
GGATGGCA	0.0444
GGCGTTCA	0.0581
CGACTGAA	0.184
CACGTATG	0.236
TCGCCGCA	-0.0606
TCAGAAAA	-0.153
GTACGCAA	0.247
CCTCGTGA	0.168
ACCGAGGT	0.169
ATTGGAAC	-0.0244
ATTTGCGC	0.024
CGCCCTAG	-0.158
CAACCTCG	0.196
GTAATATA	0.197
ATATACGG	0.456
GGAACGCC	0.013
GAATCGTA	0.387
CTGAAGAA	-0.299
CATACGGA	0.365
ACGTATAG	0.433

Sequence	PBM E-score
CTCGTTGA	0.313
AAATTTAA	0.184
AATCCAGG	0.0108
GATCAGCC	-0.29
ATCGTATC	0.426
ATTAGCCG	0.0535
GAAGAAGC	-0.195
CGAAACCA	0.201
GCCCCTCC	-0.0822
ACCCGTAT	0.396
CCGACGGA	-0.0042
CGTAAAAC	0.389
ATCGTATG	0.455
CCTTACGA	0.407
CGTAACGA	0.374
GCGCACTA	-0.00558
ACCCGTAG	-0.11
GGACCTTA	0.00047
TAACGAGA	0.391
AACCTAAC	-0.0536
AGAACGTG	-0.00321
CACGAACA	0.0853
AACTATCA	0.134
TAGAACCA	-0.0454
CATCATTA	-0.0416

Sequence	PBM E-score
CGCTCGTA	0.466
AGTGCGAT	0.0239
TCGTAACA	0.404
CATCGTGC	0.054
GGCTACTA	-0.0652
ACGAGATC	0.408
CTTTCGTA	0.416
CTGGGGCA	-0.2
ATAACCTC	-0.0875
ACACGACG	0.267
AACGTACC	0.256
CGACGAGC	0.0758
ATAGTACC	-0.084
AAGTACGA	0.407
CATACCAG	-0.0446
TGTATCAA	-0.0549
GGTCGTCA	-0.0836
TATACGGA	0.47
CTCGTAAC	0.425
AACACCTT	0.0752
ATTACGAA	0.339
CCGACGAA	0.067
